Results from PubChem BioAssay (EPA / NIEHS).
“And” between values parts separate entries of the source, which are not always exact repeats. Equal values may be shown once. Results filed as inconclusive are left out. A structure can be active in one record and inactive in another. The source made the active and inactive calls. The calls were made as follows: active = hit-call score of the fitted dose curve at least 0.9, where 1 is the maximum; inconclusive = response in the unintended direction; inactive = score below 0.9.

Key:
[1] = ATG_M_06_XSP2: Attagene TRANS-FACTORIAL Multi-Species (XSP2) HepG2 Assay for M06 Transcription Factor (Internal Marker) (AID 2283811);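 also: hits are increases in signal above the DMSO baseline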
Procedure, shortened: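 Readout: fluorescent reporter-mRNA peaks by capillary electrophoresis after RT-PCR and HpaI digest, scored upward relative to DMSO. Transfected HepG2, 24 h chemical exposure, with 3 nM 6-alpha-fluorotestosterone and 1.5 nM norgestrel added.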

[2] = system: turtle Estrogen Receptor (ERa), gene 101933533; assay: ATG_trERa_XSP2: Attagene TRANS-FACTORIAL Multi-Species (XSP2) HepG2 Assay for turtle Estrogen Receptor (ERa) (AID 2283812);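 also: actives raise reporter signal above DMSO so AC50 reflects agonist activity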
Procedure, shortened: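 Readout is reporter mRNA quantified by RT-PCR with capillary electrophoresis after 24 h compound exposure, increase relative to DMSO. Uses transiently transfected human HepG2 liver cells carrying a chimeric turtle ERa-Gal4 receptor driving GAL4-UAS reporters.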

[3] = target: zebrafish Estrogen Receptor (ER1), esr1 (gene 259252) (UniProt P57717); assay: ATG_zfER1_XSP2: Attagene TRANS-FACTORIAL Multi-Species (XSP2) HepG2 Assay for zebrafish Estrogen Receptor (ER1) (AID 2283816)
zebrafish Estrogen Receptor (ER1), esr1 (gene 259252), sequence (P57717 whole entry, looked up, the tested form may be a part): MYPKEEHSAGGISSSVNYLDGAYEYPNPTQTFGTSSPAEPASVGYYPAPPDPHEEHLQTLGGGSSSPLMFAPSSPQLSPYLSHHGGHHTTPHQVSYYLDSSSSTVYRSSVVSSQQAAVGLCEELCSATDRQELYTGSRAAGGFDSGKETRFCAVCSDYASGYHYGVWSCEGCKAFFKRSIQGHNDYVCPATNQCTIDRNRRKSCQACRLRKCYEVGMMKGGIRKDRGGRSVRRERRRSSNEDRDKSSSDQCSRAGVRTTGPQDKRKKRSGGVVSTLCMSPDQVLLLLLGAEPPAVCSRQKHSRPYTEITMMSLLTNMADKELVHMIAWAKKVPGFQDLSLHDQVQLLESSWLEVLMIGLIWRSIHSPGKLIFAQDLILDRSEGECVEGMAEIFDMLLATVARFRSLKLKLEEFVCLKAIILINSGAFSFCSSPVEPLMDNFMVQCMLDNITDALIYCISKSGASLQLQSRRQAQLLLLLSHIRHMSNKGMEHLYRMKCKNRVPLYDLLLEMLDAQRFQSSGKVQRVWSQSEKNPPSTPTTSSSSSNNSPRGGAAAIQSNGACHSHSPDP
Procedure, shortened: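 After 24 h compound exposure, RNA from transfected HepG2 cells was reverse-transcribed and reporter transcripts resolved by capillary electrophoresis. The TRANS format reads exogenous zebrafish ER1-Gal4 chimera activity on GAL4-UAS elements; gain of signal against DMSO.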

[4] = system: zebrafish Estrogen Receptor (ER2a), gene 317734; assay: ATG_zfER2a_XSP2: Attagene TRANS-FACTORIAL Multi-Species (XSP2) HepG2 Assay for zebrafish Estrogen Receptor (ER2a) (AID 2283818);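 also: hits raise reporter mRNA so AC50 reflects activation of zebrafish ER2a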
Procedure, shortened: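 Multiplexed trans-reporter readout: RT-PCR then capillary electrophoresis of reporter transcripts after 24 h compound treatment. Human HepG2 carries transfected zebrafish ER2a-Gal4 chimera; 3 nM 6-alpha-fluorotestosterone plus 1.5 nM norgestrel present. Induction scored against DMSO.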

[5] = system: chicken Androgen Receptor (AR), gene 422165; assay: ATG_chAR_XSP2: Attagene TRANS-FACTORIAL Multi-Species (XSP2) HepG2 Assay for chicken Androgen Receptor (AR) (AID 2283819);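 also: hits raise reporter mRNA above DMSO so potency is for activation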
Procedure, shortened: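 Readout is reporter mRNA induction via RT-PCR/capillary electrophoresis after 24 h chemical exposure, positive direction relative to DMSO. Transiently transfected HepG2 express chimeric chicken AR–GAL4; AR stimulated by 3 nM 6-alpha-fluorotestosterone and 1.5 nM norgestrel.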

[6] = system: frog Estrogen Receptor (ER), gene 398734; assay: ATG_frER1_XSP2: Attagene TRANS-FACTORIAL Multi-Species (XSP2) HepG2 Assay for frog Estrogen Receptor (ER) (AID 2283821);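 also: hits raise reporter mRNA above DMSO baseline so potency means agonist or activator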
Procedure, shortened: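 Reporter mRNA induction, detected as fluorescence after RT-PCR and capillary electrophoresis, is the endpoint; activity is fitted upward against DMSO. Cells are human liver HepG2 carrying transfected NR-Gal4 chimeras with GAL4-UAS-driven reporters, harvested 24 h post-dosing.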

[7] = system: zebrafish Estrogen Receptor (ER2b), gene 317733; assay: ATG_zfER2b_XSP2: Attagene TRANS-FACTORIAL Multi-Species (XSP2) HepG2 Assay for zebrafish Estrogen Receptor (ER2b) (AID 2283823);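 also: fitted upward as reporter gain over DMSO so potency reflects activation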
Procedure, shortened: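 Transfect HepG2 with GAL4-UAS reporter constructs; dose chemicals, 24 h; isolate RNA, RT-PCR, FAM-label, HpaI digest; capillary electrophoresis. Gain-of-signal vs DMSO.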

[8] = target: Estrogen receptor (Homo sapiens) (UniProt P03372); assay: ATG_hERa_XSP2: Attagene TRANS-FACTORIAL Multi-Species (XSP2) HepG2 Assay for human Estrogen Receptor (ERa) (AID 2283827)
Estrogen receptor (Homo sapiens), sequence (P03372 whole entry, looked up, the tested form may be a part): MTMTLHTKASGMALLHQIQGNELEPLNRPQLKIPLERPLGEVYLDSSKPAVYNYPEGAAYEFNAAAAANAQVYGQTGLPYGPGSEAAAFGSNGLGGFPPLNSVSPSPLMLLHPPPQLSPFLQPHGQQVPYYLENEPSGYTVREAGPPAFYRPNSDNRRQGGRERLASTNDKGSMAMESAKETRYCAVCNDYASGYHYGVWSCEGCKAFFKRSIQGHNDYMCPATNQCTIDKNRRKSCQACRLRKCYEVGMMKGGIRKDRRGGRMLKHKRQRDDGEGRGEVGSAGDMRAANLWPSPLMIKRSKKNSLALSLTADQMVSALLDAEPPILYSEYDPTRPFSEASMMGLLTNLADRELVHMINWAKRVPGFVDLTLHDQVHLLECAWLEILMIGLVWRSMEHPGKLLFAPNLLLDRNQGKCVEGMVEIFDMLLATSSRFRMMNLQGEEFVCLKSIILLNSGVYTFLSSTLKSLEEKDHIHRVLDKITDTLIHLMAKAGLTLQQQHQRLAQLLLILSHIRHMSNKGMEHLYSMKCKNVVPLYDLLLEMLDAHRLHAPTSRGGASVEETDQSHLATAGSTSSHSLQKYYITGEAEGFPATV
Procedure, shortened: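 Trans-activation of exogenous human ERa-Gal4 chimera read in HepG2 as reporter transcript after 24 h exposure; medium included 3 nM 6-alpha-fluorotestosterone and 1.5 nM norgestrel. Quantified by RT-PCR with capillary electrophoresis, positive-direction fitting against DMSO.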

[9] = target: Estrogen receptor beta (Homo sapiens) (UniProt Q92731); assay: ATG_hERb_XSP2: Attagene TRANS-FACTORIAL Multi-Species (XSP2) HepG2 Assay for human Estrogen Receptor (ERb) (AID 2283813);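 also: actives raise reporter mRNA above DMSO so AC50 reflects agonist induction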
Estrogen receptor beta (Homo sapiens), sequence (Q92731 whole entry, looked up, the tested form may be a part): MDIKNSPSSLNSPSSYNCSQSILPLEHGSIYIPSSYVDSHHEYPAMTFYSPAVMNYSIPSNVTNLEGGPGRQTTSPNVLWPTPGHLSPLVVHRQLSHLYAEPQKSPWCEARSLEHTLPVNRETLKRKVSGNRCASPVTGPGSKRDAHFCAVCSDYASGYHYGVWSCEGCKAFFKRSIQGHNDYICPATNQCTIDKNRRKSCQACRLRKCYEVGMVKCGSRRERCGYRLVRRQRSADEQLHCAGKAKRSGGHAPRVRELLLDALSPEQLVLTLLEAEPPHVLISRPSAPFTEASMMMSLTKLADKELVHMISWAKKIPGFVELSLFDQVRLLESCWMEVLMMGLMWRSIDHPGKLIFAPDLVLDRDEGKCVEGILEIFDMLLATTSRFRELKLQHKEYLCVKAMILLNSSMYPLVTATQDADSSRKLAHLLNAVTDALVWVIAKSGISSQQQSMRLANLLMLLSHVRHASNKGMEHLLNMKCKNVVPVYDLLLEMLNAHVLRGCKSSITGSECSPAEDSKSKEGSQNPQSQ
Procedure, shortened: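 Transient TRANS reporter system in HepG2: after 24 h of chemical, RNA is reverse-transcribed, reporter cDNA amplified, FAM-labelled and sized by capillary electrophoresis. Induction of the human ERb-Gal4 reporter is measured relative to DMSO.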

[10] = target: GAL4 Transcription Factor (Internal Marker), GAL4 (gene 855828) (UniProt P04386); assay: ATG_GAL4_XSP2: Attagene TRANS-FACTORIAL Multi-Species (XSP2) HepG2 Assay for GAL4 Transcription Factor (Internal Marker) (AID 2283814);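 also: GAL4 reporter mRNA background control in MRTU transfected cells not a receptor target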
GAL4 Transcription Factor (Internal Marker), GAL4 (gene 855828), sequence (P04386 whole entry, looked up, the tested form may be a part): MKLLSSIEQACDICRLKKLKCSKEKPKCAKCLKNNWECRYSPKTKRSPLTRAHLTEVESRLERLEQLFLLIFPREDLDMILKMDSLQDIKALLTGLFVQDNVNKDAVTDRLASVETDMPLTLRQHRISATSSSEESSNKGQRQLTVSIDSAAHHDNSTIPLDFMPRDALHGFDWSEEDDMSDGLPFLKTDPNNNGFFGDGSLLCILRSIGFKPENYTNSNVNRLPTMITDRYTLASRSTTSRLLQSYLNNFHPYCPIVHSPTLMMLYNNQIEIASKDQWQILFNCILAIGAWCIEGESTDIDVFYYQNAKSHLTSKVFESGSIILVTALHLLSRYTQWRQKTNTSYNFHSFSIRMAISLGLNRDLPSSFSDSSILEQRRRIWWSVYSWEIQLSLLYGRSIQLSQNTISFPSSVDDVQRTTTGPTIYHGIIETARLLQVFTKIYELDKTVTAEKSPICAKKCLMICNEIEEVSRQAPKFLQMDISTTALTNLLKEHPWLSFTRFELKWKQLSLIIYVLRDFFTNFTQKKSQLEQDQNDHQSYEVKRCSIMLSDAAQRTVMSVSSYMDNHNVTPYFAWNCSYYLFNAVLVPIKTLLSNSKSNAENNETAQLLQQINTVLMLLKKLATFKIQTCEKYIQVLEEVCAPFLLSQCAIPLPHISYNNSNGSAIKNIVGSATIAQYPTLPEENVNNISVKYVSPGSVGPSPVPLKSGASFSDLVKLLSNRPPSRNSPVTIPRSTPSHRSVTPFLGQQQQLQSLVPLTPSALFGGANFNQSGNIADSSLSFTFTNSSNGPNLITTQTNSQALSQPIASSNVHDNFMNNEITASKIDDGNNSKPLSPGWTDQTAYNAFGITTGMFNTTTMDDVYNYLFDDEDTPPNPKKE
Procedure, shortened: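 Background-control readout: gain-of-signal fitted against DMSO. After 24 h exposure of transfected HepG2 (MRTU, GAL4-UAS reporters; 3 nM 6-alpha-fluorotestosterone, 1.5 nM norgestrel present), transcripts quantified by RT-PCR and capillary electrophoresis fluorescence.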

[11] = target: chicken Estrogen Receptor (ERa), ESR1 (gene 396099) (UniProt P06212); assay: ATG_chERa_XSP2: Attagene TRANS-FACTORIAL Multi-Species (XSP2) HepG2 Assay for chicken Estrogen Receptor (ERa) (AID 2283817);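 also: actives raise reporter signal above DMSO so AC50 reflects ER activation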
chicken Estrogen Receptor (ERa), ESR1 (gene 396099), sequence (P06212 whole entry, looked up, the tested form may be a part): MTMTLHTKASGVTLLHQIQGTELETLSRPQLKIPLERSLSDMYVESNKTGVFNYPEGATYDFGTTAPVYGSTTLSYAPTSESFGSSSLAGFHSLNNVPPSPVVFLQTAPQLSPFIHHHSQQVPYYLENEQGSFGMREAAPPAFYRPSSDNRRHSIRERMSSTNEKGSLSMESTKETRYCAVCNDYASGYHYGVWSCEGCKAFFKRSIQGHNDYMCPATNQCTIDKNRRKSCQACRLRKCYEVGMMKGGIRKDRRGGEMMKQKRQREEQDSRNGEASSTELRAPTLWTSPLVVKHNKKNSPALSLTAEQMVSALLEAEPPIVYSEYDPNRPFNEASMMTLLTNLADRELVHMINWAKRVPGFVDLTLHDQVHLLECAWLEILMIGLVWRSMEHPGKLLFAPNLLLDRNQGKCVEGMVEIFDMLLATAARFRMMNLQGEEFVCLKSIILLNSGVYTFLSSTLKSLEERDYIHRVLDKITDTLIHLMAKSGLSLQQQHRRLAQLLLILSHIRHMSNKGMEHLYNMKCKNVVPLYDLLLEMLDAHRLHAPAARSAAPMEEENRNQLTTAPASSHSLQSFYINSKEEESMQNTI
Procedure, shortened: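 Readout: fluorescent reporter-transcript fragments resolved by capillary electrophoresis after RT-PCR and HpaI cut. Chicken ERa-Gal4 fusion in transiently transfected HepG2, dosed for 24 h; activity taken as increase over DMSO baseline.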

[12] = system: zebrafish Androgen Receptor (AR), gene 100005148; assay: ATG_zfAR_XSP2: Attagene TRANS-FACTORIAL Multi-Species (XSP2) HepG2 Assay for zebrafish Androgen Receptor (AR) (AID 2283825);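 also: hits raise reporter mRNA above DMSO so AC50 reflects agonist-type gain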
Procedure, shortened: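 After 24 h compound exposure in medium with 3 nM 6-alpha-fluorotestosterone plus 1.5 nM norgestrel, HepG2 cells carrying zebrafish AR–GAL4 reporter constructs were assessed for reporter mRNA gain by RT-PCR and capillary electrophoresis.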

[13] = ATG_M_19_XSP2: Attagene TRANS-FACTORIAL Multi-Species (XSP2) HepG2 Assay for M32 Transcription Factor (Internal Marker) (AID 2283822)
Procedure, shortened: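 Internal background marker in a multi-species nuclear receptor TRANS panel: transfected HepG2 cells exposed 24 h, with 3 nM 6-alpha-fluorotestosterone and 1.5 nM norgestrel present. Readout is RT-PCR of reporter transcripts resolved by capillary electrophoresis, gain-of-signal versus DMSO.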

[14] = system: turtle Androgen Receptor (AR), gene 101947425; assay: ATG_trAR_XSP2: Attagene TRANS-FACTORIAL Multi-Species (XSP2) HepG2 Assay for turtle Androgen Receptor (AR) (AID 2283815);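 as to AC50: reporter mRNA from a Gal4 chimera of turtle AR measured by RT-PCR; potency for gain of reporter signal meaning activation above DMSO baseline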
Procedure, shortened: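 Reporter transcripts were quantified via RT-PCR and capillary electrophoresis and fitted upward against DMSO. Transiently transfected human HepG2 cells carrying NR-Gal4 chimeras were exposed 24 h, with 3 nM 6-alpha-fluorotestosterone plus 1.5 nM norgestrel added.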

[15] = system: frog Androgen Receptor (AR), gene 399456; assay: ATG_frAR_XSP2: Attagene TRANS-FACTORIAL Multi-Species (XSP2) HepG2 Assay for frog Androgen Receptor (AR) (AID 2283824);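 also: reporter mRNA from GAL4-UAS units driven by Xenopus AR-Gal4 chimera; actives raise reporter signal above DMSO so AC50 reflects agonist-like induction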
Procedure, shortened: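 Reporter transcript induction, read by RT-PCR with fluorescent capillary electrophoresis, in human liver HepG2 cells carrying an exogenous Xenopus AR-Gal4 fusion and GAL4-driven reporters; chemical exposure 24 hours, activity scored upward against DMSO controls.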

[16] = system: zebrafish Peroxisome Proliferator-activated Receptor gamma (PPARg), gene 557037; assay: ATG_zfPPARg_XSP1: Attagene TRANS-FACTORIAL Multi-Species (XSP1) HepG2 Assay for zebrafish Peroxisome Proliferator-activated Receptor gamma (PPARg) (AID 2283801)
Procedure, shortened: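 Trans-activation readout of chimeric zebrafish PPARg–GAL4 in transiently transfected human HepG2 cells, 24 h chemical exposure (medium includes 3 nM 6-alpha-fluorotestosterone). Reporter transcripts measured by RT-PCR and capillary electrophoresis, fitted as gain over DMSO.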

[17] = target: Nuclear receptor subfamily 1 group I member 2 (Mus musculus) (UniProt O54915); assay: ATG_mPXR_XSP1: Attagene TRANS-FACTORIAL Multi-Species (XSP1) HepG2 Assay for mouse Pregnane X Receptor (PXR) (AID 2283803)
Nuclear receptor subfamily 1 group I member 2 (Mus musculus), sequence (O54915 whole entry, looked up, the tested form may be a part): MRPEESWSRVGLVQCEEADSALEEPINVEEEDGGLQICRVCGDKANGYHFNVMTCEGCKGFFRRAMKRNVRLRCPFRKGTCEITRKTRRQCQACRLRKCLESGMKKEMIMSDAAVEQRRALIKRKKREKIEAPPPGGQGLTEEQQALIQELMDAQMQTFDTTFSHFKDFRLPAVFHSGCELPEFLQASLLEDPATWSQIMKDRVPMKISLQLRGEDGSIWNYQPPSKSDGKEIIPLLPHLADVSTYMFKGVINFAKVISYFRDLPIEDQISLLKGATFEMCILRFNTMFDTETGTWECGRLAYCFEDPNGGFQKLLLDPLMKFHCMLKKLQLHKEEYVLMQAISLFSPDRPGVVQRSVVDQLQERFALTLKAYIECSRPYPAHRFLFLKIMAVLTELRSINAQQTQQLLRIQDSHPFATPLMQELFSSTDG
Procedure, shortened: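 Transiently transfected HepG2 cells expressing a receptor-Gal4 chimera drive a GAL4-UAS reporter; 3 nM 6-alpha-fluorotestosterone included. Reporter mRNA read 24 h post-dose by RT-PCR and capillary electrophoresis; gain of signal relative to DMSO.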

[18] = target: frog Thyroid hormone Receptor alpha (TRa), thra-a (gene 397942) (UniProt P15204); assay: ATG_frTRa_XSP1: Attagene TRANS-FACTORIAL Multi-Species (XSP1) HepG2 Assay for frog Thyroid hormone Receptor alpha (TRa) (AID 2283804)
frog Thyroid hormone Receptor alpha (TRa), thra-a (gene 397942), sequence (P15204 whole entry, looked up, the tested form may be a part): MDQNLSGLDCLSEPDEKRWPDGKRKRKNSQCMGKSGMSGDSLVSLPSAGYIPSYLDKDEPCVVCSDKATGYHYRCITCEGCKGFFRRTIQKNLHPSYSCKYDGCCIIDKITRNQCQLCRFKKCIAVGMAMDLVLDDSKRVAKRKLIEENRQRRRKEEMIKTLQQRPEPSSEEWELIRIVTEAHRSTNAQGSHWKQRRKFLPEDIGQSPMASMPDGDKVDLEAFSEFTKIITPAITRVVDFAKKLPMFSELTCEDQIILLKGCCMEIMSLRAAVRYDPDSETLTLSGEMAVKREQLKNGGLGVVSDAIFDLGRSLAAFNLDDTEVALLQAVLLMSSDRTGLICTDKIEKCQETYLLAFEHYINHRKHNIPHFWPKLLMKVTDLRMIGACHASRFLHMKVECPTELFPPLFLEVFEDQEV
Procedure, shortened: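 Reporter transcript induction, measured by RT-PCR with 6-FAM labelling and capillary electrophoresis, 24 hr after dosing transiently transfected HepG2 cells expressing a frog TRa-GAL4 fusion; medium contained 3 nM 6-alpha-fluorotestosterone; increase over DMSO scored.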

[19] = system: turtle Thyroid Hormone Receptor, alpha (TRa), gene 101949057; assay: ATG_trTRa_XSP1: Attagene TRANS-FACTORIAL Multi-Species (XSP1) HepG2 Assay for turtle Thyroid Hormone Receptor, alpha (TRa) (AID 2283806)
Procedure, shortened: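 After 24 h chemical exposure, reporter transcripts were measured by RT-PCR with fluorescent primer extension, HpaI digestion and capillary electrophoresis. Cells were transiently transfected HepG2 expressing exogenous NR-Gal4 chimeras; medium contained 3 nM 6-alpha-fluorotestosterone; fitted upward relative to DMSO.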

[20] = target: zebrafish Thyroid Hormone Receptor beta (TRb), thrb (gene 30607) (UniProt Q9PVE4); assay: ATG_zfTRb_XSP1: Attagene TRANS-FACTORIAL Multi-Species (XSP1) HepG2 Assay for zebrafish Thyroid Hormone Receptor beta (TRb) (AID 2283809)
zebrafish Thyroid Hormone Receptor beta (TRb), thrb (gene 30607), sequence (Q9PVE4 whole entry, looked up, the tested form may be a part): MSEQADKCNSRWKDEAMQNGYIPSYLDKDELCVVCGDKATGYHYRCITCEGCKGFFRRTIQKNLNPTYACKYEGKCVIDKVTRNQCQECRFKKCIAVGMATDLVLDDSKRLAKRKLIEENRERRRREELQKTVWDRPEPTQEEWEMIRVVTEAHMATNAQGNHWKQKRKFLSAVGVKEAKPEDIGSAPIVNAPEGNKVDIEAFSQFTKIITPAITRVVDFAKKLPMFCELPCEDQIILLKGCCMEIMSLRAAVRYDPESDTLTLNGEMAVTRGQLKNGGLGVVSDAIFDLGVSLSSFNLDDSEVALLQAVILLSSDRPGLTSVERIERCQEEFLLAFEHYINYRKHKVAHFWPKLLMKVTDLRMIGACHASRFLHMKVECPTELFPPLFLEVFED
Procedure, shortened: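 HepG2 cells transiently transfected with multiplexed GAL4-UAS reporter units expressing chimeric zebrafish TRb–Gal4. Dosed 24 h with 3 nM 6-alpha-fluorotestosterone present; reporter mRNA measured by RT-PCR, HpaI digestion and capillary electrophoresis; gain of signal versus DMSO.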

Measured: AC50

N#Cc1ccc(C2CCCc3cncn32)cc1 (stereo unspecified)
inactive: [1] | [2] | [3] | [4] | [5] | [7] | [8]
active: [6] 50 µM | [7] 93.7 µM

CCCCCCCCCCCCc1ccc(O)cc1
active: [2] 327 nM and 57.8 nM | [3] 470 nM | [11] 526 nM and 135 nM | [6] 274 nM and 44 nM | [7] 377 nM and 126 nM | [8] 546 nM and 167 nM
inactive: [1] | [9] | [10] | [4] | [12]

O=C(O)/C=C/c1ccccc1
active: [6] 31.6 µM
inactive: [2] | [11] | [4] | [7] | [8]

Oc1ccc(-c2ccccc2)c(Cl)c1
inactive: [6] | [13]
active: [2] 4.73 µM and 2.56 µM | [9] 8.87 µM and 8.92 µM | [3] 17.3 µM and 20.1 µM | [11] 5.68 µM and 2.43 µM | [4] 4.34 µM and 9.01 µM | [7] 9.03 µM and 7 µM | [8] 5.18 µM and 4.36 µM

CC(CCC(=O)O)(c1ccc(O)cc1)c1ccc(O)cc1
active: [3] 134000 nM | [4] 46.6 µM and 34.7 µM | [7] 42.6 µM and 13.2 µM | [8] 17.4 µM and 2.94 µM
inactive: [1] | [2] | [9] | [10] | [14] | [3] | [11] | [5] | [6] | [15] | [12]

C=C1C[C@H]2[C@@H]3C=C(C)C4=CC(=O)CC[C@]4(C)[C@H]3CC[C@]2(C)[C@@]1(OC(C)=O)C(C)=O
inactive: [10] | [3] | [4] | [6] | [13] | [7]

Oc1ccccc1Cc1ccccc1O
inactive: [1] | [2] | [10] | [11] | [13]
active: [2] 26.9 µM | [9] 8.23 µM and 7.6 µM | [3] 58.4 µM and 100 µM | [11] 7.64 µM | [4] 27.3 µM and 8.24 µM | [6] 26.5 µM and 7.86 µM | [7] 29.1 µM and 18.2 µM | [8] 26.9 µM and 8.47 µM

COc1ccc(-c2coc3cc(O)cc(O)c3c2=O)cc1
active: [2] 1.27 µM and 161 nM | [9] 83.6 nM and 65.3 nM | [14] 1.81 µM | [3] 4.02 µM and 458 nM | [11] 1.24 µM and 200 nM | [4] 260 nM and 38 nM | [5] 10 µM and 6.25 µM | [6] 1.07 µM and 98.3 nM | [7] 2.28 µM and 310 nM | [8] 931 nM and 276 nM
inactive: [1] | [15]

CC(C)(C)NC(=O)[C@H]1CC[C@H]2[C@@H]3CC[C@H]4NC(=O)C=C[C@]4(C)[C@H]3CC[C@]12C
inactive: [16] | [18] | [19] | [20] | [1] | [2] | [10] | [11] | [6]
active: [17] 3.8 µM | [4] 142 µM | [7] 67.5 µM | [8] 33.5 µM

COc1ccc(C(=O)c2ccccc2)c(O)c1
active: [2] 4.74 µM and 26.3 µM | [9] 26.8 µM | [3] 11 µM and 16.7 µM | [11] 6.73 µM | [4] 9.9 µM | [6] 5.07 µM and 26 µM | [7] 43.3 µM and 14.3 µM | [8] 6.54 µM and 26.4 µM
inactive: [1] | [9] | [10] | [11]
